Drawing on PubChem BioAssay AID1476 (National Center for Advancing Translational Sciences (NCATS), 2009), this text covers max response, negative = inhibition and Potency for 88 compounds.

Among all 200,000 compounds or so, about 4,500 (2.2%) were called active. About 12% were inconclusive and are not listed. Calls come from the whole dose curve; as a rule, active = well fitted inhibition curve with a large enough effect; inconclusive = small, poorly fitted or top-dose-only effect, or effect the other way; inactive = flat fitted curve, though single readings scatter. For the sample, actives were picked, then their nearest neighbours and some compounds at random.
Potency is the fitted concentration of half-maximal effect.

Chain of Cruzipain (Trypanosoma cruzi) (P25779 123-467 limits assumed): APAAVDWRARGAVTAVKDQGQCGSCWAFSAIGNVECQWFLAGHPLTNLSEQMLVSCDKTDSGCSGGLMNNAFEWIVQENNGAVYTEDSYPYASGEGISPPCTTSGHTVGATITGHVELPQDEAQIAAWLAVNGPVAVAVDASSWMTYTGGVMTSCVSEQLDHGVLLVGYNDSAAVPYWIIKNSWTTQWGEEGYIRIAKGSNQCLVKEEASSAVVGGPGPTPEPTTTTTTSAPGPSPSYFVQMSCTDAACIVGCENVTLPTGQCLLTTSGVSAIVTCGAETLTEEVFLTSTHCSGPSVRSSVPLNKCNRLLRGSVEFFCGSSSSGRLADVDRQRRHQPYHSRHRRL

The target in the experiment is Cruzipain (Trypanosoma cruzi) (UniProt P25779). In words: qHTS Assay for Promiscuous and Specific Inhibitors of Cruzain (without detergent).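 For max response, negative = inhibition: plate controls were enzyme without inhibitor for no effect and buffer without enzyme for full effect.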 Note: nearly all actives have a fitted effect of over 40% in size. As to conditions: purified cruzain, Z-FR-AMC fluorescence, no detergent. An outline of the steps:
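Purified cruzain at 1.5 nM, pre-incubated 15 min with compound at room temperature in 100 mM sodium acetate pH 5.5, 5 mM DTT, 0.00005% Triton X-100. Reaction started with 2 uM Z-FR-AMC; AMC fluorescence increase over 60 s gives rate.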
In general terms: In qHTS, concentration-response curves come from the screen itself.
As for `Cc1ccccc1CNC(=O)CCc1cn(Cc2ccccc2C)c2ccccc12`, the max response, negative = inhibition was 0.523% (inactive). For `O=C(Cn1cc(SCc2ccccc2)c2ccccc21)N1CCCCC1`, the max response, negative = inhibition was -0.659% (inactive). The same measure, in the same setting: for `Cc1ccc(Cn2c(=O)n(CCCC(=O)NCc3ccccc3Cl)c(=O)c3ccccc32)cc1` the value was 3.97% (inactive).

Take `Cc1ccccc1-c1nc(SCC(=O)N(C)c2ccccc2)c2c(=O)n(C)c(=O)n(C)c2n1`: the max response, negative = inhibition was 8.08% (inactive). Consider `Cc1ccc(NS(=O)(=O)c2ccc3c(c2)CC(=O)N3)cc1Cl`, for which the Potency was 15.8 µM (active). Regarding `COC(=O)c1ccc(-c2nc3cc(NC(C)=O)ccc3o2)cc1`, the max response, negative = inhibition was 5.54% (inactive). Regarding `O=C(NNc1c2ccccc2nc2ccccc12)c1cc2ccccc2cc1O`, the Potency was 7.94 µM (active).

As to `COc1ccc(OCc2cccc(C(=O)N3CCCC3)c2)cc1`, the max response, negative = inhibition is 22.1% (inactive). Regarding `Brc1ccc(/C=N/N2CCN(C3c4ccccc4-c4ccccc43)CC2)s1`, the Potency was 12.6 µM (active). Turning to `CC(CCCc1ccccc1)NC(=O)c1nn(-c2ccc(Cl)cc2)nc1CO` (stereo not drawn), the max response, negative = inhibition is 4.3% (inactive).

Regarding `O=C(CCCN1C(=O)/C(=C/c2ccco2)SC1=S)Nc1ccccc1`, the max response, negative = inhibition was -9.58% (inactive).

Consider `COc1cc2c(cc1OC)C(C(C)C)=NC(C)(C)C2`, for which the Potency is 20 µM (active).

On to `CCSc1nnc2c(n1)OC(c1ccc(OCC(=O)O)cc1)Nc1ccccc1-2` (stereo not drawn), for which the max response, negative = inhibition is -6.38% (inactive). As to `O=S(=O)(c1ccc(Cl)cc1)c1nnn2c1nc(NC1CCCC1)c1sccc12`, the max response, negative = inhibition was 1.8% (inactive). Regarding `COc1ccc(C)cc1NC(=O)C(Sc1ccccc1)c1ccccc1` (stereo not drawn), the max response, negative = inhibition was -12.8% (inactive). `COc1ccc(N2CC(C(=O)NCCS(=O)(=O)N3CCN(c4ccccc4)CC3)CC2=O)cc1` (stereo not drawn): the max response, negative = inhibition is 3.76% (inactive). For the compound `O=C(Cc1ccc(-c2ccccc2)cc1)NC(c1ccccc1)c1ccccc1`, the Potency is 25.1 µM (active). On to `Cc1ccc(Cl)cc1N(C)C(=O)Cn1nc(Cc2cccnc2)c2ccccc2c1=O`, for which the max response, negative = inhibition was 14.5% (inactive). With `O=c1cc(-c2ccc(O)c(O)c2)oc2cccc(O)c12`, the max response, negative = inhibition was 0.411% (inactive). With `CCOc1cccc(C(=O)Nc2nnc(-c3cccs3)s2)c1`, the Potency is 15.8 µM (active). Regarding `C=CCCC(=O)Nc1nc(C)c(-c2csc(Nc3ccc(Cl)cc3)n2)s1`, the Potency is 12.6 µM (active). As to `CCOC(=O)c1sc(=S)n2c1[nH]c(=O)c1ccc(C(=O)OC)cc12`, the Potency is 25.1 µM (active).

In the case of `CCCc1cc(=O)[nH]c(SCC(=O)OCc2ccccc2)n1`, the max response, negative = inhibition was -0.512% (inactive). The same measure, in the same setting: for `COc1cc2c(cc1OC)C(Nc1ccc(S(N)(=O)=O)cc1)=NC(C)(C)C2` the value was 5.29% (inactive).

With `CCc1c(C)sc(NC(=O)C2c3ccccc3Oc3ccccc32)c1C(=O)OC(C)C`, the max response, negative = inhibition was -24.3% (inactive). As to `CCCCCN1CC(O)=C(c2ccccc2)C1=N`, the max response, negative = inhibition was -0.607% (inactive). Turning to `CCOc1ccccc1NC(=O)Cn1nnc(C(=O)Nc2ccc(C)c(C)c2)c1N`, the max response, negative = inhibition was 0.467% (inactive).

`Cc1ccc(-n2c(SCC(=O)Nc3ncc(Cl)cc3Cl)nc3ccccc32)cc1`: the Potency was 20 µM (active). Turning to `Cc1ccc(OCC(=O)OCc2cc(=O)n3nc(C4CC4)sc3n2)cc1`, the max response, negative = inhibition was -8.05% (inactive). `CCc1ccccc1NC(=O)CSc1nnc(-c2ccccc2)c(-c2ccccc2)n1`: the max response, negative = inhibition was -0.884% (inactive). On the same count and under the same terms, for `O=C(CCn1c(=O)c2sccc2n(Cc2ccc(F)cc2)c1=O)NCc1ccc2c(c1)OCO2` the value was 2.68% (inactive).

For `Cc1ccccc1CS(=O)(=O)CC1Nc2ccc(C(=O)NCc3ccc(Cl)cc3)cc2NC1=O` (stereo not drawn), the max response, negative = inhibition is -11.5% (inactive). The same measure, in the same setting: for `O=C(Nc1cccc(F)c1)c1ccc(S(=O)(=O)N2CCCC2)cc1` the value was 6.1% (inactive); for `O=C(COc1ccccc1Cl)Nc1ccc2nc(SCC(=O)N3CCCC3)sc2c1`, -3.05% (inactive). Take `O=[N+]([O-])c1ccc(N2CCN(S(=O)(=O)c3ccccc3)CC2)cc1N1CCc2ccccc2C1`: the Potency is 7.94 µM (active). Regarding `CCOC(=O)c1c(NC(=S)Nc2ccccc2C)sc2c1CCC2`, the max response, negative = inhibition is -25.8% (inactive). As to `Cc1ccc(NC(=O)CSc2nc3c([nH]c4ccccc43)c(=O)n2-c2ccccc2)c(C)c1`, the max response, negative = inhibition is 12.6% (inactive). On to `CC(C)(C)C1C/C(=C/c2ccco2)C(=O)/C(=C/c2ccco2)C1` (stereo not drawn), for which the max response, negative = inhibition was 22.8% (inactive). The same measure, in the same setting: for `O=C(NCCS(=O)(=O)N1CCN(c2ccc(F)cc2)CC1)c1ccccc1Br` the value was -13% (inactive); for `Cc1ccc(-n2c(/C=C/c3cccc(C(F)(F)F)c3)nc3ccccc3c2=O)cc1`, -0.135% (inactive); for `Cc1ccc(C)c(N2CCN(S(=O)(=O)c3ccc4c(c3)C(C(C)C)C(=O)N4)CC2)c1` (stereo not drawn), -9.68% (inactive). Still for that read-out and setting: for `COc1ccc(Nc2cc(=O)oc3ccccc23)cc1` the value was -23.8% (inactive); for `CCN(CC)S(=O)(=O)c1ccc2c(c1)nc(CN(C)C(=O)Nc1ccc(Cl)cc1)n2C`, 2.49% (inactive). Turning to `Cc1ccc(NC(=O)c2cc3cc(C)ccc3n2C)cc1`, the max response, negative = inhibition is -3.53% (inactive).

Regarding `O=C(COC(=O)c1cc(=O)[nH]c2ccccc12)Nc1nc(-c2cccc(Br)c2)cs1`, the Potency was 15.8 µM (active). For `Cc1ccc(OCC(=O)OCc2cc(=O)n3nc(C4CC4)sc3n2)cc1C`, the max response, negative = inhibition was -7.58% (inactive). Still for that read-out and setting: for `Cc1ccc(-c2nnc(SCC(=O)NCc3ccccc3)nc2-c2ccc(C)cc2)cc1` the value was -17.5% (inactive); for `COc1ccccc1-c1nnc(C2CCN(C(=O)c3ccc(Cl)cc3)CC2)o1`, -7.8% (inactive).

As for `CCc1ccccc1NC(=O)c1cc(-c2ccc3c(c2)OCO3)on1`, the max response, negative = inhibition was -1.06% (inactive). For `CCCc1nnc(NC(=O)c2cccs2)s1`, the max response, negative = inhibition is 0.875% (inactive). Same read-out and setting: for `CCc1cccc(NC(=O)CN(c2ccc(C)c(C)c2)S(=O)(=O)c2ccsc2C(=O)OC)c1` the value was -9.83% (inactive); for `COc1ccccc1OCCNc1cc(N2CCOCC2)ccc1[N+](=O)[O-]`, 26.2% (inactive); for `Cc1nn(-c2ccccn2)c2c1C(c1ccncc1)C1=C(CC(C)(C)CC1=O)N2` (stereo not drawn), -9% (inactive). In the case of `CC(Oc1ccc(-c2ccccc2)c(F)c1)c1ccn(S(=O)(=O)c2cccc3ccccc23)n1` (stereo not drawn), the Potency is 12.6 µM (active). For the compound `Cc1nc(-c2ccc(NC(=O)c3cccs3)cc2)cs1`, the max response, negative = inhibition was -25.5% (inactive). Turning to `CCC(C)Nc1oc(-c2ccc(COc3ccc(Cl)cc3)o2)nc1C#N` (stereo not drawn), the max response, negative = inhibition was 2.48% (inactive). Still for that read-out and setting: for `CN(CCCC(=O)Nc1nccs1)S(=O)(=O)c1ccc(Cl)cc1` the value was -7.25% (inactive); for `CCC(C)(C)n1nnnc1C(c1ccccc1OC)N1CCSCC1` (stereo not drawn), 1.47% (inactive); for `Cc1ccc2onc(CC(=O)N3CCN(c4ccc(Cl)cc4)CC3)c2c1`, 7.92% (inactive). Take `Cc1ccc(C(=O)Oc2coc(CSc3nnc(NC(=O)c4cccs4)s3)cc2=O)cc1C`: the Potency was 25.1 µM (active). For the compound `O=C(CCc1nc(CN2CCN(S(=O)(=O)c3ccc(Br)cc3)CC2)no1)N1CCCCC1`, the max response, negative = inhibition was 27% (inactive). On the same count and under the same terms, for `Cc1ccc(F)cc1S(=O)(=O)N1CCC(c2nc3ccccc3s2)CC1` the value was -6.75% (inactive); for `COC(=O)C(C)N(C#N)c1nc(C)nc(C)n1` (stereo not drawn), 1.82% (inactive); for `CC1=C(C(=O)OCc2ccc(C)cc2)C(c2ccccc2Cl)CC(=O)N1` (stereo not drawn), 4.48% (inactive). Still for that read-out and setting: for `O=C(CSc1nc(Nc2ccc(F)c(F)c2)c2ccccc2n1)c1ccc(Cl)cc1` the value was -24.6% (inactive). For the compound `Cc1ccc(-c2nc3ccccn3c2Nc2c(C)cccc2C)o1`, the max response, negative = inhibition was 0.509% (inactive). Still for that read-out and setting: for `Cc1ccc(OCC(=O)Nc2ccc(OCc3cc(=O)n4c(C)csc4n3)cc2)cc1C` the value was -9.52% (inactive). Turning to `CCOC(=O)N1CCc2c(sc3c2c(=O)n(Cc2ccccc2)c(=O)n3CC(=O)Nc2cccc(C)c2)C1`, the max response, negative = inhibition is -13.3% (inactive). On the same count and under the same terms, for `Cc1ccc(NC(=O)Cn2c(=O)n(-c3ccccc3)c(=O)c3c4c(sc32)CCCC4)cc1` the value was -7.31% (inactive); for `Cc1oc2ncnc(N3CCOCC3)c2c1C(=O)NCCc1ccccc1`, 3.49% (inactive). With `Cc1nnc(NC(=O)CSc2nc3c([nH]c4ccccc43)c(=O)n2-c2cccc(Cl)c2)s1`, the max response, negative = inhibition was 2.35% (inactive). The same measure, in the same setting: for `CCNC(=O)c1cc2n(n1)CCCN(Cc1ccc(C)cc1)C2=O` the value was 4.87% (inactive).

As to `O=C(NC(=S)Nc1cc(C(F)(F)F)ccc1N1CCOCC1)c1ccc(-c2cccc(Cl)c2)o1`, the Potency is 10 µM (active). For the compound `CCOC(=O)c1ccccc1NC(=O)CCc1c(C)nc2c(c1C)c(=O)n(C)c(=O)n2C`, the max response, negative = inhibition was -1.55% (inactive). For `Cc1ccc(-n2nc3ccc(NC(=O)/C=C/c4ccco4)cc3n2)cc1C`, the Potency was 12.6 µM (active). Regarding `Cc1sc(NC(=S)NC(=O)c2cccs2)nc1-c1ccc(CC(C)C)cc1`, the Potency is 10 µM (active). For `CCOC(=O)N1CCN(C(=O)c2cc3c(ccc4ccccc43)oc2=O)CC1`, the max response, negative = inhibition is -18.3% (inactive).

As to `Cc1ccccc1NC(=O)Cn1c(=O)n(CC2CCC(C(=O)NCCc3ccccc3)CC2)c(=O)c2ccccc21` (stereo not drawn), the max response, negative = inhibition was 3.54% (inactive). Same read-out and setting: for `Cc1ccc2c(c1)c1c(c(=O)n(-c3ccccc3)c(=O)n1CC(=O)c1ccc(Cl)cc1)n2C` the value was 12.5% (inactive). Still for that read-out and setting: for `CCOC(=O)c1cccc(NS(=O)(=O)c2cc(-c3cnc(C)o3)ccc2OC)c1` the value was 1.23% (inactive); for `O=C(NCCCc1ccccc1)c1ccc2c(c1)sc1nc(-c3ccc(F)cc3)cn12`, 4.05% (inactive); for `Cc1nn(Cc2ccc(F)cc2)c(C)c1NC(=O)c1cc(CC(C)C)on1`, 2.49% (inactive). The same measure, in the same setting: for `O=C(CCC(=O)N1CC2CCCN2c2ccccc21)NCc1ccccc1Cl` (stereo not drawn) the value was -16.5% (inactive); for `CC(=O)Nc1ccc(NC(=O)c2cc3sccc3n2Cc2ccc(F)cc2)cc1`, 23.5% (inactive).

In the case of `COc1ccc(CCNC(=O)CCCn2c(=O)c3ccccc3n(Cc3ccc(F)cc3Cl)c2=O)cc1OC`, the max response, negative = inhibition is 13.2% (inactive). Consider `COc1ccc(S(=O)(=O)Nc2ccc3c(c2)OCO3)cc1Cl`, for which the Potency is 15.8 µM (active). Turning to `CCOc1ccc(CNC(=O)c2cc(-c3ccc(Cl)s3)nc3ccccc23)cc1`, the max response, negative = inhibition was -5.14% (inactive).

As for `CCc1ccc(CN(Cc2ccco2)C(=O)COc2ccc(Cl)c(C)c2)cc1`, the max response, negative = inhibition is -28.4% (inactive).
